# Screen size: about 48,000 compounds; about 13,000 (27%) showed an effect of 50% or more. Some of the results follow.
# System: Wolbachia pipientis
# Assay: Anti-Wolbachia Cell-Based Screen
# Assay type: functional
# Design: scale not given: in the data most compounds retested in dose-response had high values
# Conditions: 5 µM
row,SMILES,Percent Effect [%]
1,CC(C)CN1CCCn2nc(CNC(=O)CN3CCOC3=O)cc2C1,1.752
2,c1cncc(CNc2ncnc3c2CCN(Cc2ccsc2)CC3)c1,-11.45
3,CCCN(C(=O)c1cnc(C)cn1)c1nc2c(s1)CCc1c-2cnn1C,90.09
4,CN(C)c1nccc(NC(=O)c2ccncc2)n1,2.726
5,Cn1ncc(NC(=O)c2noc3c2CCCC3)c1C(=O)N1CCCCC1,98.83
6,Cc1cc(NC(=O)CN2CCc3nn(C)c(=O)cc3C2)on1,-13.84
7,CN(C)CC(=O)N1CCc2ncnc(-c3ccoc3)c2CC1,-8.225
8,O=C(Cc1ccco1)N1C[C@H]2CCC[C@@]2(COc2cccnc2)C1,-23.92
9,CCC[C@@H]1CN(C(=O)c2cc3ccccc3cc2O)C[C@H]1N(C)C,2.808
10,O=C(Nc1cccc(N2CCN(CC3CC3)CC2)c1)C1CCCO1 (configuration not stated),-16.14
11,COc1cc(N2CCCn3cnc(COC(C)C)c3C2)ncn1.O=CO,-4.807
12,O=C(CN1CCOCC1)N1CCN(C2CCc3ccc(F)cc32)CC1 (configuration not stated),-10.71
13,Cc1ccc(S(=O)(=O)NC[C@H]2OC[C@@H](NCc3ccccc3)[C@@H]2O)cc1,-16.71
14,CCn1cc(NC(=O)NCC(c2cccs2)N(C)C)cn1 (configuration not stated),-11.74
15,O=C(Nc1cccn(CC(F)(F)F)c1=O)c1ccncc1F,-0.2014
16,CCc1nsc(N2CCc3sccc3C2)n1,12.97
17,Cc1noc2ncc(S(=O)(=O)Nc3cc(C(C)(C)C)n[nH]3)cc12,-0.8197
18,CC(=O)NCCC1CCCCN1S(=O)(=O)c1cccc(Cl)c1 (configuration not stated),153.7
19,Cc1ccc(CCN[C@@H]2c3ccccc3C3(CCNCC3)[C@H]2O)s1,-1.865
20,NS(=O)(=O)Cc1ccc(CNC(=O)NCC2CCOC2)cc1 (configuration not stated),-4.862
21,Cn1c(Cn2ccnc2)nnc1C1CCCN(C2CCCCC2)C1 (configuration not stated),-3.14
22,O=S1(=O)CCC(c2nnc(-c3cnc4onc(C5CC5)c4c3)o2)C1 (configuration not stated),-6.363
23,CC(=O)NCC1CCN(Cc2nc(C3CC3)no2)CC1,21.76

row,SMILES,Percent Effect [%]
1,CN(C)C1CC2(CCN(C(=O)c3csnn3)CC2)c2ccccc21.O=C(O)C(F)(F)F (configuration not stated),-2.029
2,Cc1cccc2nc(CSCC(=O)Nc3nnc(C(C)C)s3)cc(=O)n12,122.4
3,O=C(NCC1(O)CCOc2ccccc21)Nc1ccc2c(c1)OCO2 (configuration not stated),5.05
4,Cc1cc(C(=O)N2C[C@H](c3ccccc3)[C@@H](N)C2)c2ccc(F)cc2n1,109.4
5,CCCN(c1ccccc1C(=O)O)S(=O)(=O)c1ccc2ccccc2c1,-7.662
6,CC(C)Nc1ccc2nc(C3CCN(C(C)C)CC3)nn2c1.O=C(O)C(F)(F)F,7.625
7,CNC(C(=O)OC)c1cc(F)ccc1F.Cl (configuration not stated),100.3
8,CC(C)CCn1cc(C(=O)NC2CCS(=O)(=O)C2)c2ccccc2c1=O (configuration not stated),143.5
9,CC1CCCCN1C(=O)Cn1cnc(C#N)n1 (configuration not stated),-6.637
10,O=C(CCCNC(=O)C1CCCO1)Nc1ccc(Cl)cc1 (configuration not stated),123.9
11,O=C(CCc1ccsc1)NCC1CCN(c2ccccc2)C1 (configuration not stated),-7.68
12,Cc1nn(C)c(Oc2ccc(Cl)cc2)c1CN1CCOC(CN)C1 (configuration not stated),-15.91
13,COc1cccc(CNC(=O)c2ccccc2-n2cnc(CN)c2)c1,113.9
14,CC1CCCN(Cc2ccc(CNC(=O)NCc3ccon3)cc2)C1 (configuration not stated),-7.486
15,CCC(C)NC(=O)CCn1ccc(C)n1 (configuration not stated),122.6
16,CC1CCC2(CC1)Nc1ccccc1CO2 (configuration not stated),93.91
17,O=C([C@@H]1Cc2[nH]cnc2CN1C(=O)NC1CCCCC1)N1CCCC1,6.906
18,CN1CCC[C@H]1c1nc(-c2cncnc2N)no1,-19.35
19,CC(C)COCC1CN(Cc2ccoc2)Cc2ncn(C)c21 (configuration not stated),128.9
20,CC(=O)N[C@H]1CCN(c2nc(C)nc3c2c(C)nn3C)C1,-0.02014
21,CCN(Cc1nc2c(cnn2C)c(=O)[nH]1)c1ccc(OC)c(OC)c1,11.95
22,Cc1csc(C2(NCc3nnc(-c4ccco4)o3)CCCC2)n1,-3.858
23,O=C(COc1ccccc1)N1CCC[C@]2(C[C@H](OCC3CC3)CO2)C1,5.425

row,SMILES,Percent Effect [%]
1,O=C(c1ccccc1-c1ccccc1)N1CCOC2(CNCCOC2)C1 (configuration not stated),-21.41
2,CCNC(=O)Nc1c(C)cnn1Cc1cc(F)ccc1F,-3.451
3,CC(c1nc(C2CC2)no1)N1CCN(Cc2cccnc2)CC1 (configuration not stated),9.745
4,O=S(=O)(c1ccc2c(c1)CCC2)N1CCCC(Cn2cncn2)C1 (configuration not stated),1.903
5,CC1(C)CC(N(Cc2ccncc2)Cc2cccnc2)CC(C)(C)N1.O=C(O)CC(O)(CC(=O)O)C(=O)O,106.8
6,COCC1c2nnn(C)c2CCN1C(=O)CCc1cccc(OC)c1 (configuration not stated),104.7
7,CCNC(=O)CCN1CCC(c2cc(N3CCOCC3)nc(C)n2)CC1,2.574
8,CCn1nc(C)c2ccn(CC(=O)NC3CC3)c(=O)c21,112.9
9,O=C(O)CCc1cc2n(n1)CCCN(C(=O)c1cc3ccccc3s1)C2,6.416
10,CC(=O)N1CCCN(C(=O)NCCc2cc(Cl)cc(Cl)c2)CC1,8.517
11,COc1ccc(N2CCNC(C(N)=O)C2)cc1 (configuration not stated),90.5
12,Cc1cc(N(C)C)nc(C2COCCN2Cc2nccn2C)n1 (configuration not stated),106.8
13,Cc1cccc(S(=O)(=O)N2C[C@@H]3C[C@@H](c4nnc(C)[nH]4)O[C@@H]3C2)c1,102.4
14,CCOC(=O)C1CCN(C(=O)CN2CCCC2c2cc(C)no2)CC1 (configuration not stated),-7.861
15,O=C(O)C1(Cc2ccc(Cl)cc2)CCN(c2ncccc2F)CC1,4.468
16,Cc1csc(CN(CC2CCCO2)C(=O)c2occc2C)n1 (configuration not stated),-7.004
17,CC(=O)N(Cc1ncc(C)o1)C1CCN(Cc2cccc(C#N)c2)C1 (configuration not stated),-1.585
18,CN(Cc1ccsc1)C(=O)c1cccc(S(=O)(=O)NC(C)(C)C)c1,0.007999
19,CCc1nccn1CCC(=O)N1C[C@H]2CC[C@@H]1CN(C(=O)N(C)C)C2,-6.839
20,CN1CC2(CCN(C(=O)COc3ccc(Cl)cc3Cl)CC2)OC1=O,-5.539
21,CN(C)C(=O)NCc1ncn2c1CN(Cc1cccs1)CCC2.O=C(O)C(F)(F)F.O=C(O)C(F)(F)F,0.9692
